Bioassay records deposited in PubChem by The Scripps Research Institute Molecular Screening Center.
In the library only some 3.5% were active in any assay of this set; here they are far more common.
GPR151 ag: activators of human GPR151, primary screen, cell-based, PathHunter beta-arrestin, luminescence; actives 1% (n = 650,000); PathHunter beta-arrestin GPR151 cells; AID 1508602, 2020; activation, % at 11.2 µM; in the data active = activation above about 4.9%
Target sequence (Q8TDV0 whole entry, looked up): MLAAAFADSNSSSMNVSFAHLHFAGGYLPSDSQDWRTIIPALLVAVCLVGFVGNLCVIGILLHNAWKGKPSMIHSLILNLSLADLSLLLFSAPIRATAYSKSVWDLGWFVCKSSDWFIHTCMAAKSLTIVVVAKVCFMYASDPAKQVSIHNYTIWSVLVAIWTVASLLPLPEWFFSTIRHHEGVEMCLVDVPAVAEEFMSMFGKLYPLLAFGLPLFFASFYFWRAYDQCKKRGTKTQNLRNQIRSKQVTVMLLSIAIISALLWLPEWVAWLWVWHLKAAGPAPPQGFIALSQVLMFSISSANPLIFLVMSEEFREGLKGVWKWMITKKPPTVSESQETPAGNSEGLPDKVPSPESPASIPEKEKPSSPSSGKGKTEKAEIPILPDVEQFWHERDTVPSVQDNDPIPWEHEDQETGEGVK
FBW7 activator: FBW7 E3 ligase activators, primary screen, biochemical, AlphaScreen, human. F-box/WD repeat-containing protein 7 (Homo sapiens), Q969H0. AlphaScreen FBW7–phospho-cyclin E peptide binding, activator screen. normalized activity (activation), % at 26.1 µM. actives 0.13% (n = 650,000). AID 1259310, 2017; in the data active = normalized activity above about 1.9%;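 also: purified mutant Fbw7 with reduced substrate affinity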
MITF primary: MITF inhibitors, primary screen, biochemical, AlphaScreen, human. AlphaScreen MITF homodimerization, bead proximity signal. Microphthalmia-associated transcription factor (Homo sapiens), O75030. inhibition, % at 2.6 µM. actives 0.91% (n = 650,000); in the data active = inhibition above about 50%
TEAD-YAP block: TEAD-YAP interaction inhibition, primary screen, TEAD-YAP interaction inhibitor project, luminescence, HEK-TIYL cells; inhibition, % at 9.12 µM; TEAD-Gal4/YAP UAS-luciferase luminescence; actives 1.4% (n = 640,000); AID 1259422, 2018; in the data active = inhibition above about 32%
MITF inh conf: MITF inhibitors, retest of hits, confirmation, biochemical, AlphaScreen, triplicate; inhibition, % at 2.6 µM; AlphaScreen MITF homodimerization, biotin/His-MITF beads; shares compounds with MITF primary; actives 16% (n = 4,700); AID 1259372, 2018;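 active = inhibition above a cutoff derived from the DMSO control wells, cut at about 28% in these data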;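 also: inhibitors lower the bead chemiluminescence by keeping MITF from dimerizing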
AlphaScreen DR: AlphaScreen optical interference compounds, dose response, counter-screen, biochemical, HTS | IC50, µM | actives 6% (n = 480) | shares compounds with MITF primary | AID 1259373, 2018 | AlphaScreen optical interference counterscreen, cell-free; call rule not given here
AlphaScreen intf2: AlphaScreen optical interference compounds, counter-screen for MITF inhibitor project, biochemical, triplicate; shares compounds with MITF primary; LysRS AlphaScreen counterscreen, signal interference; inhibition, % at 2.6 µM; actives 7.6% (n = 4,700);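 active = inhibition above a cutoff derived from the DMSO control wells, cut at about 30% in these data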
A number is an active result; i = inactive; nt = not tested or not shown; ! = not confirmed by another sample.

SMILES	GPR151 ag	FBW7 activator	MITF primary	TEAD-YAP block	MITF inh conf	AlphaScreen intf2	others
COc1ccc(CN2CCN(Cc3ccccc3C)CC2)cc1Br	i	i	83	i	i	i
CSc1ccc(CN2CCN(Cc3ccccc3Br)CC2)cc1	i	i	75	i	i	i
O=C(Cc1ccccc1)NC(NC(=O)Cc1ccccc1)c1ccc(F)cc1	i	i	i	i	nt	nt
CN1CCN(Cc2ccc(F)c(Br)c2)CC1	i	i	80	i	i	i
C[C@H](N)[C@H](O)c1ccccc1	i	i	i	i	nt	nt
O=C(COc1ccc(Cl)cc1)N1CCN(Cc2ccccc2F)CC1	i	i	60	i	i	i
CCN1CCN(Cc2ccc(Cl)c(Cl)c2)CC1	i	i	i	i	nt	nt
COc1ccccc1CCNCc1ccncc1	i	i	i	i	nt	nt
C[n+]1ccc(-c2cc[n+](C)cc2)cc1	i	i	65	i	i	i
CCC(C)N1CCN(Cc2cc(OC)c(O)c(OC)c2)CC1 (stereo unspecified)	i	i	68	i	i	i
COc1ccccc1CN1CCN(Cc2ccccc2Cl)CC1	i	i	82	i	i	i
CCOc1ccc(N2C(=O)NC(=O)/C(=C/c3ccc(C)cc3)C2=O)cc1	i	i	i	i	nt	nt
Cc1[nH]c2ccc(Cl)cc2c1CCN	i	i	i	i	nt	nt
COc1ccccc1CCNCc1cc(OC)c(OC)cc1OC	i	i	i	i	nt	nt
O=C(COc1ccccc1)N1CCN(Cc2cccnc2)CC1	i	i	81	i	i	i
Fc1ccc(CNCCc2c[nH]c3ccccc23)cc1	i	i	i	i	nt	nt
Cc1cccc(CN2CCN(C(=O)Cc3ccccc3)CC2)c1	i	i	i	i	nt	nt
CCN1CCN(Cc2ccccc2Br)CC1	i	i	i	i	nt	nt
Cc1nnc(NC(=O)c2c(O)c3ccccc3n(Cc3ccccc3)c2=O)s1	i	i	i	i	nt	nt
Cc1cccc(CN2CCN3C(=O)[C@@H](CC(C)C)NC(=O)[C@H]3C2)n1	i	i	i	i	nt	nt
COc1cc(OC)c(OC)cc1CN1CCN(C(C)C)CC1	i	i	68	i	i	i
Cc1ccc(C2C(C#N)=C(N)Oc3c2c(=O)oc2ccccc32)cc1 (stereo unspecified)	i	i	i	i	nt	nt
CCN1CCN(Cc2cc(OC)c(OC)cc2Br)CC1	i	i	i	i	nt	nt
O=C1C2CCCN2C(c2ccc(Br)cc2)N1c1ccccn1 (stereo unspecified)	i	i	i	i	nt	nt
Fc1ccccc1CN1CCN(Cc2ccc(Cl)cc2)CC1	i	i	i	i	nt	nt
SMILES	GPR151 ag	FBW7 activator	MITF primary	TEAD-YAP block	MITF inh conf	AlphaScreen intf2	others
COc1ccc(OCC#CCN2CCNCC2)cc1	i	i	59	i	i	i
Cc1ccc(C)c(CN2CCN(C)CC2)c1	i	i	62	i	i	i
CC(C)Sc1ccc(CC(=O)N2CCN(Cc3nc4ccccc4n3C)CC2)cc1	i	i	55	i	i	i
CN1CCN(c2nc3ccc([N+](=O)[O-])cc3s2)CC1	i	i	i	i	nt	nt
CN1C(=O)NC(=O)/C(=C/c2ccc(Br)o2)C1=O	i	i	71	i	nt	nt
COC(=O)CCNC(C)Cc1ccccc1 (stereo unspecified)	i	i	i	i	nt	nt
COc1cccc(CNc2cnn(C34CC5CC(CC(C5)C3C(=O)O)C4)c(=O)c2Cl)c1 (stereo unspecified)	i	i	i	i	nt	nt
COC(=O)C1=C(C(=O)OC)C2c3ccccc3C=CN2C(C(=O)OC)=C1C(=O)OC (stereo unspecified)	i	i	51	i	51	i
COc1cccc2c1OC1(CCN(C(=O)Nc3ccc(F)cc3F)CC1)OC2	i	i	i	i	nt	nt
O=[N+]([O-])c1ccccc1CN1CCN(Cc2ccc(F)cc2)CC1	i	i	68	i	i	i
COc1ccc(C2SCC(=O)Nc3c2c(-c2ccccc2)nn3-c2ccccc2)cc1OC (stereo unspecified)	i	i	i	52	nt	nt
Cc1ccccc1CN1CCN(Cc2ccccc2Cl)CC1	i	i	i	i	nt	nt
O=[N+]([O-])c1ccccc1CN1CCN(Cc2ccccc2)CC1	i	i	i	i	nt	nt
C1COCCOCCOCCOCCO1.C1COCCOCCOCCOCCO1.[Cl-].[Cs+].[O]=[Cr](=[O])=[O]	i	i	57	i	i	i
CCN(CC(=O)Nc1ccc(C#N)c(Cl)c1)CC(=O)Nc1c(F)cccc1F	i	i	i	i	nt	nt
CCc1ccc(CN2CCN(C(=O)Cc3ccccc3)CC2)cc1	i	i	i	i	nt	nt
COc1cc2c(cc1O)CC1c3c(cc(O)c(OC)c3-2)CCN1C (stereo unspecified)	i	i	i	34!	nt	nt
CC(=O)c1ccc(N2CCN(Cc3ccc(F)cc3F)CC2)cc1	i	i	55	i	i	i
OCCC1CN(Cc2cccc(O)c2)CCN1Cc1ccccc1 (stereo unspecified)	i	i	i	i	nt	nt
COc1ccccc1N1CCN(Cc2ccccc2C#N)CC1	i	i	55	i	i	i
Cc1ccc(CN2CCN(Cc3ccc(Cl)cc3)CC2)cc1	i	i	83	i	i	i
COc1ccc(CN2CCN(C(C)C)CC2)c(OC)c1	i	i	71	i	i	i
CC(=O)c1ccc(N2CCN(Cc3ccc(F)c(F)c3)CC2)cc1	i	i	i	i	nt	nt
Cc1cccc(CN2CCN(C(=O)COc3ccc(Cl)cc3)CC2)c1	i	i	i	i	nt	nt
CCC(C)N1CCN(Cc2ccccc2[N+](=O)[O-])CC1 (stereo unspecified)	i	i	74	i	i	i
SMILES	GPR151 ag	FBW7 activator	MITF primary	TEAD-YAP block	MITF inh conf	AlphaScreen intf2	others
O=[N+]([O-])c1ccccc1CN1CCN(c2ccc(F)cc2)CC1	i	i	54	i	i	i
CCc1ccc(CN2CCN(Cc3ccccc3C)CC2)cc1	i	i	65	i	i	i
CC1(C(=O)O)CCC[C@]2(C)c3cc(O)ccc3CC[C@@H]12 (stereo partly specified)	i	i	i	i	nt	nt
Cc1cccc(OCC(=O)N2CCN(Cc3ccc(Br)cc3)CC2)c1	i	i	70	i	i	i
O=C(CN1C(=O)CN=C(c2cccs2)c2c1sc1c2CCCC1)N1CCCC1	i	i	i	i	nt	nt
COc1ccc(CN2CCN(C(C)C)CC2CCO)c(F)c1 (stereo unspecified)	i	i	i	i	nt	nt
Cc1ccccc1CN1CCN(Cc2cccc(F)c2)CC1	i	i	80	i	i	i
CCc1ccc(CN2CCN(Cc3ccccc3Cl)CC2)cc1	i	i	68	i	i	i
Cc1ccccc1CN1CCN(Cc2ccc([N+](=O)[O-])cc2)CC1	i	i	63	i	i	i
Cc1ccccc1CN1CCN(C)CC1	i	i	i	i	nt	nt
CC(C)CCCn1c(O)c(/C=C2\C=CC=N2)c(=O)[nH]c1=O	i	i	i	i	nt	nt
N#CC(C#N)=Cc1ccc(O)c(O)c1	i	i	74!	i	nt	nt
